# USP1-UAF1 inh = Inhibitors of USP1/UAF1: Primary Screen; recombinant USP1/UAF1, Ub-Rhodamine cleavage fluorescence; hit rate 0.23% among 390,000; Potency, µM (highest dose often 57.1 µM), inactives show at the highest dose activity change, negative = inhibition, actives largely listed as inhibitors; Ubiquitin carboxyl-terminal hydrolase 1 (Homo sapiens), O94782; also: % is scaled to controls: 0 for no effect and ±100 for the full control effect; nearly all actives have a fitted effect of over 60% in size
#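 Step one: compound is pinned into 1nM USP1/UAF1 in HEPES pH 7.8 buffer with TCEP. Step two: 15 min room-temperature incubation. Step three: Ub-Rho (150nM final) starts cleavage, tracked by fluorescence over six one-minute reads.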
# EPAC2 antag = qHTS for Antagonist of cAMP-regulated guanine nucleotide exchange factor 2 (EPAC2): primary screen. Rap guanine nucleotide exchange factor 4 (Homo sapiens), Q8WZA2. EPAC2 GEF exchange of Rap1B-BODIPY-GDP, fluorescence. Potency, µM (doses to about 114 µM), for inactives: top-dose activity, negative = inhibition, actives largely listed as inhibitors. hit rate 0.18% among 360,000; also: % is scaled to controls: 0 for no effect and ±100 for the full control effect; nearly all actives have a fitted effect of over 45% in size
# EPAC2 agonist = qHTS for Agonist of cAMP-regulated guanine nucleotide exchange factor 4 (EPAC2): primary screen | Potency, µM (top dose mostly 154 µM), for the others: top-dose activation, most hits filed as activators | Rap guanine nucleotide exchange factor 4 (Homo sapiens), Q8WZA2 | hit rate 0.079% among 360,000 | EPAC2 activation, biochemical qHTS; response scale: 100% = 6.5 mM cAMP response | AID 720711, 2013; also: nearly all actives have a fitted effect of over 50% in size
#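 Setup: EPAC2 100 nM, labeled Rap1B complex 250 nM, free GDP 50 uM. Compound titrations pinned in, brief spin, 5 min room temperature incubation. Kinetic fluorescence read over 30 min, normalized to 6.5 mM cAMP.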
# EPAC1 antag = qHTS for Antagonist of cAMP-regulated guanine nucleotide exchange factor 3 (EPAC1): primary screen; hit rate 0.14% among 360,000; Rap guanine nucleotide exchange factor 3 (Homo sapiens), O95398; Potency, µM (top dose mostly 115 µM), for the others: top-dose activity change, negative = inhibition, usual class: inhibitors; AID 720709, 2013; EPAC1 GEF assay, Rap1b-BODIPY-GDP exchange fluorescence;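 also: plate controls were vehicle for no effect and positive control for full effect; nearly all actives have a fitted effect of over 50% in size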
# Target sequence (O95398 whole entry, looked up): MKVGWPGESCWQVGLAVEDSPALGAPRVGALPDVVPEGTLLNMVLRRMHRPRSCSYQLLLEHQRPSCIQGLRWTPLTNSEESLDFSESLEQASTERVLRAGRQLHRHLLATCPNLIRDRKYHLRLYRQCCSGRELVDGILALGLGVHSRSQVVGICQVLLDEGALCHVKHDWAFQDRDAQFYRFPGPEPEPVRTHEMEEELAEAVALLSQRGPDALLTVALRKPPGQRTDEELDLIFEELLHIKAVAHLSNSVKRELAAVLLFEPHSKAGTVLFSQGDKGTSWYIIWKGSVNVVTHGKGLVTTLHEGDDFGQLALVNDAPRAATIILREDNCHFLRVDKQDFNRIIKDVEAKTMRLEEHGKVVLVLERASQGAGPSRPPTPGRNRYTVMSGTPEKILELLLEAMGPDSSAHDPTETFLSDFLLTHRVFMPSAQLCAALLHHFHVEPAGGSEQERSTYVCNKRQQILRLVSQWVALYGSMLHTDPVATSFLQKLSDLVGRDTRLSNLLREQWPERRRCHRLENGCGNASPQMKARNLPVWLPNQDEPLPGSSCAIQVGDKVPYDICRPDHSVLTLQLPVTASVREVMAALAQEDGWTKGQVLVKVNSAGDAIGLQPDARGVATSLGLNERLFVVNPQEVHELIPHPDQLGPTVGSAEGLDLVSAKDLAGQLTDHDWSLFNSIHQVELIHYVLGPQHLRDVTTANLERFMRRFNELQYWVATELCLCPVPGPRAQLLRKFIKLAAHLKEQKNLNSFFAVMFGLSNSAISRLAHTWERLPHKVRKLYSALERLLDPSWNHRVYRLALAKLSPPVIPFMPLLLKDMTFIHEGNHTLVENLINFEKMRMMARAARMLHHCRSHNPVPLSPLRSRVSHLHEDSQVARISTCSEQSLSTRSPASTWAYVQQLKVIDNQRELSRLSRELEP
# EPAC1 agonist = qHTS for Agonist of cAMP-regulated guanine nucleotide exchange factor 3 (EPAC1): primary screen. hit rate 0.073% among 360,000. AID 720707, 2013. Rap guanine nucleotide exchange factor 3 (Homo sapiens), O95398. Potency, µM (highest dose often 154 µM), for inactives: at the top dose activation, most hits filed as activators. EPAC1 agonist qHTS, biochemical assay; response scale: 100% = response to 6.5 mM cAMP; also: nearly all actives have a fitted effect of over 60% in size
#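 Normalized to 6.5 mM cAMP, activity reflects EPAC1-catalysed release of BODIPY-GDP from Rap1B, followed kinetically over 30 min at 480 nm excitation, 540 nm emission. Reaction contained 100 nM EPAC1, 250 nM Rap1B-BODIPY-GDP, 50 uM GDP.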
# An asterisk follows results filed as active; ? = inconclusive; · = no result shown; [ ] = remark or other dose. A selection: hits, their analogues and other compounds. The true share with any hit is near 0.44%. Calls follow the shape of the dose curve; as a rule, active = well fitted curve in the direction sought with a large enough effect; inconclusive = small, poorly fitted or top-dose-only effect, or another doubt; inactive = no such curve, though single readings can be large; an effect the other way counts as inactive or inconclusive. Potency is read from the fitted curve at half-maximal effect.
SMILES,USP1-UAF1 inh,EPAC2 antag,EPAC2 agonist,EPAC1 antag,EPAC1 agonist
Nc1ccc(S(=O)(=O)Nc2nccs2)cc1N=Nc1ccccc1[N+](=O)[O-],-16.0%,10µM*,-1.2%,?,12.0%
O=C1NC[C@H](CCCCN2C[C@H](Cc3ccccc3)N(CCC3CCCCC3)C(=O)C2=O)N(CCc2ccccc2)C1=O,·,5.8%,1.5%,-21.7%,-5.8%
COC(=O)CCC(=O)OC1(C)C(=O)C2=CN(CC3CC3)C(c3ccc(OC)cc3)=CC2=C(Br)C1=O (stereo not drawn),31.6µM*,10.8%,2.9%,13.9%,-0.8%
CCc1ccc(CN(Cc2ccco2)C(=O)COc2ccccc2Cl)cc1,-20.2%,·,·,·,·
COc1ccc(C2C(C(=O)Nc3ccccc3)=C(C)Nc3nc(-c4ccccc4)nn32)cc1OC (stereo not drawn),-28.5%,·,·,·,·
Cc1ccc(NS(=O)(=O)c2ccc(C(=O)N3CC(C)CC(C)C3)cc2)cc1 (stereo not drawn),-27.2%,-18.1%,3.7%,-11.7%,100µM*
CCOC(=O)c1c2c(n(-c3ccc(OC)cc3)c1C)C(=O)C(=O)c1ccccc1-2,1.78µM*,?,21.6%,56.2µM*,8.1%
O=C(O)c1cccc(CN2C(=O)c3ccccc3C2=O)c1,-30.8%,2.8%,15.2%,-20.6%,-0.7%
O=C(NCc1cccc(C(F)(F)F)c1)C1CCC(=O)N(C2CCCCCC2)C1 (stereo not drawn),-26.2%,1.6%,-4.5%,-3.4%,-8.1%
NC1=C(Cl)C(=O)c2ccc(S(N)(=O)=O)cc2C1=O,1.26µM*,?,4.9%,?,4.6%
CCC(COC)Oc1cc(NCc2ccccc2)c2ncn(C(C)C)c2c1 (stereo not drawn),12.6µM*,7.8%,8.5%,?,-20.1%
CCCN1C(=O)c2cccc3c(N4CCCCC4)ccc(c23)C1=O,-20.9%,34.2%,100µM*,7.8%,?
CC1(c2cccc(Br)c2)NC(=O)N(CC(=O)Nc2ccc(F)cc2)C1=O (stereo not drawn),-16.6%,-3.5%,10.5%,16.1%,1.2%
O=C1c2cccnc2-c2ncccc21,-22.8%,4.3%,7.5%,-4.7%,0.0%
Cc1ccc(NS(=O)(=O)c2cc([N+](=O)[O-])ccc2NNC(=S)Nc2cccc(Cl)c2)c(C)c1,?,50.1µM*,-16.0%,50.1µM*,-17.8%
O=C(O)c1cc(N2N=C(C(F)(F)F)/C(=C/C=C/c3ccco3)C2=O)ccc1Cl,28.2µM*,?,13.9%,35.5µM*,-0.5%
N#CC(Sc1ccccn1)c1ccc(Cl)cc1Cl (stereo not drawn),-15.2%,25.1µM*,20.6%,-12.8%,4.7%
Cc1ccc(NC(=O)C(C)SCC(=O)Nc2ccc(F)cc2)cc1S(=O)(=O)N1CCOCC1 (stereo not drawn),-20.2%,11.7%,1.3%,4.5%,-10.8%
COc1cccc(-n2c(SCC(=O)Nc3nnc(C)s3)nc3c([nH]c4ccccc43)c2=O)c1,-27.6%,·,·,·,·
N#C/C(=C\c1ccc(Cl)cc1)c1nc2ccccc2[nH]1,6.1%,·,·,·,·
O=C1c2ccccc2C(=O)C12OC2c1cccc2ccccc12 (stereo not drawn),14.1µM*,?,20.8%,?,11.4%
COc1ccc(NS(=O)(=O)c2ccc3c(c2)[C@H]2C=CC[C@H]2[C@@H](c2ccc(C(=O)O)cc2)N3)cc1,?,-0.6%,-6.3%,?,5.3%
N#Cc1ccc(/C=C\c2nccc3c2[nH]c2ccccc23)cc1,22.4µM*,?,12.0%,-7.1%,?
COCCCN(Cc1cc(OC)c(OC)c(OC)c1)C(=S)Nc1cccc(Cl)c1,-24.1%,-22.5%,14.2%,-5.4%,6.1%
N#C/C(=C/c1ccc(O)c(O)c1)c1nc2ccccc2[nH]1,-10.3%,?,8.5%,89.1µM*,-125.2%
SMILES,USP1-UAF1 inh,EPAC2 antag,EPAC2 agonist,EPAC1 antag,EPAC1 agonist
Cc1ccc(NC2C(=O)NC(=O)NC2=O)cc1,?,?,13.8%,79.4µM*,-7.4%
Cc1ccc(C(=O)NCCS(=O)(=O)N2CCN(c3ccccc3F)CC2)cc1[N+](=O)[O-],-8.2%,-4.9%,5.1%,4.2%,6.4%
CC[n+]1ccc(/C=C/c2c[nH]c3ccccc23)cc1,28.2µM*,45.0%,100µM*,52.0%,?
COc1ccccc1-c1cc(NC=O)c2ncc(-c3cccc(C(F)(F)F)c3)n2c1,·,-22.5%,-3.4%,-7.9%,4.0%
CC(C)=CCC1=C(OCC(=O)O)C(=O)c2ccccc2C1=O,10µM*,?,22.9%,?,1.8%
Cc1ccc(N=Cc2cc(Cc3ccccc3Cl)cc([N+](=O)[O-])c2O)c(O)c1,17.8µM*,?,20.6%,?,22.8%
CCOC(=O)c1c(C)oc2nc(C)nc(NCCCN3CCN(c4ccccc4OC)CC3)c12,4.6%,·,·,·,·
O=C(NCc1ccccn1)C1(C(F)(F)F)C/C(=C\CCO)CCCO1 (stereo not drawn),1.9%,-17.3%,16.7%,-8.4%,-4.9%
CCOC(=O)CC1C(=O)NCCN1C(=O)c1cccc(C(F)(F)F)c1 (stereo not drawn),0.2%,20µM*,2.8%,1.8%,-4.0%
O=c1c(-c2c(O)cc(O)c3c(=O)cc(-c4ccc(O)cc4)oc23)c(-c2ccc(O)cc2)oc2cc(O)cc(O)c12,2.7%,4.8%,14.1%,56.2µM*,-15.6%
Cc1ccc2nc(/C(C#N)=C/c3ccc(-c4ccccc4C(=O)O)o3)[nH]c2c1,31.6µM*,4.5%,17.1%,1.5%,24.3%
NC(=O)c1ccc(N=Cc2ccc([N+](=O)[O-])s2)cc1,10µM*,-13.8%,8.5%,16.0%,8.7%
O=C1Cc2ccccc2C(=O)N1c1ccccc1,?,-3.5%,0.8%,-11.8%,2.5%
COC1=C(Br)C(=O)c2ncccc2C1=O,0.891µM*,8.91µM*,9.3%,?,2.6%
C/C(C/C(C)=C1/SC(=S)NC1=O)=C1\SC(=S)NC1=O,?,?,13.6%,20µM*,-2.8%
COc1cc2cc(Oc3ccc4ccc(=O)oc4c3)c(=O)oc2cc1O,4.5%,9.8%,0.9%,50.1µM*,79.4µM*
O=C(Nc1ccc2nc(-c3ccco3)c(-c3ccco3)nc2c1)N1CCCCCC1,31.6µM*,2.8%,1.2%,39.8µM*,-0.9%
O=C(C(O)c1ccccc1)N1CCN(S(=O)(=O)c2ccc(F)c(F)c2)CC1 (stereo not drawn),·,16.6%,2.1%,8.4%,8.6%

# Compound activity (PubChem BioAssay)
